# Data as given in PubChem BioAssay (EPA / NIEHS).
# Inconclusive results are not listed. The source made the active and inactive calls. The calls were made as follows: active = hit-call score of the fitted dose curve at least 0.9, where 1 is the maximum; inconclusive = response in the unintended direction; inactive = score below 0.9.
# Tests used:
# [1] = biological target: human Peripheral-type Benzodiazepine Receptor (PBR), TSPO (gene 706) (UniProt P30536); experiment: NVS_MP_hPBR: NovaScreen (NVS) Membrane Protein Assay for human Peripheral-type Benzodiazepine Receptor (PBR) (AID 2283331);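 also: hits reduce radioligand binding relative to DMSO baseline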
# human Peripheral-type Benzodiazepine Receptor (PBR), TSPO (gene 706), sequence (P30536 whole entry, looked up): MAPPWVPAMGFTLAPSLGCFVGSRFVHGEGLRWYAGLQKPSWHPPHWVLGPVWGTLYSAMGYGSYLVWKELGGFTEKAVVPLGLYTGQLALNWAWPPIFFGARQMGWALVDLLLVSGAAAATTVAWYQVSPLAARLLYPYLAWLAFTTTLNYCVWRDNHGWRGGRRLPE
# Method in brief: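 Using human colon-derived membranes, this one-endpoint binding test reads radioligand loss by scintillation after 1 h. Screening started at 25 uM in duplicate, with positive and negative controls on every plate, and actives moved to dose series.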
# [2] = biological target: rat Peripheral-type Benzodiazepine Receptor (PBR), Tspo (gene 24230) (UniProt P16257); experiment: NVS_MP_rPBR: NovaScreen (NVS) Membrane Protein Assay for rat Peripheral-type Benzodiazepine Receptor (PBR) (AID 2283335)
# rat Peripheral-type Benzodiazepine Receptor (PBR), Tspo (gene 24230), sequence (P16257 whole entry, looked up): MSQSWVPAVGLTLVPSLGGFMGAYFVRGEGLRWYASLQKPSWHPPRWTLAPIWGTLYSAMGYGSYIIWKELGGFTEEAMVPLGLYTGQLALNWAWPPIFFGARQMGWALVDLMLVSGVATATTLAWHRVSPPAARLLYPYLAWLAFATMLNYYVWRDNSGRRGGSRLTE
# Method in brief: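 Competitive displacement of specific radioligand from rat kidney membrane PBR, read by filtration and scintillation after 1 h. Compounds first tested at 25 uM in duplicate, then in concentration series; signal loss relative to DMSO.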
# [3] = biological target: rat Glutamate, MK-801 Agonist Site (GluNMDA_MK801), Grin1 (gene 24408) (UniProt P35439); experiment: NVS_LGIC_rGluNMDA_MK801_Agonist: NovaScreen (NVS) Ligand-Gated Ion Channel Assay for rat Glutamate, MK-801 Agonist Site (GluNMDA_MK801) (AID 2283340)
# Method: NVS_LGIC_rGluNMDA_MK801_Agonist is a biochemical, single-readout assay that uses extracted gene-proteins from Rat forebrain membranes in a tissue-based cell-free assay. Measurements were taken 1.5 hours after chemical dosing in a 48-well plate.NVS_LGIC_rGluNMDA_MK801_Agonist is one of one assay component(s) measured or calculated from the NVS_LGIC_rGluNMDA_MK801_Agonist assay. It is designed to make measurements of radioligand binding, a form of binding reporter, as detected with scintillation counting signals by Filter-based radiodetection technology.Data from the assay component NVS_LGIC_rGluNMDA_MK801_Agonist was analyzed into 1 assay endpoint. This assay endpoint, NVS_LGIC_rGluNMDA_MK801_Agonist, was analyzed in the positive analysis fitting direction relative to DMSO as the negative control and baseline of activity. Using a type of binding reporter, gain-of-signal activity can be used to understand changes in the binding as they relate to the gene Grin1. Furthermore, this assay endpoint can be referred to as a primary readout, because the performed assay has only produced 1 assay endpoint. To generalize the intended target to other relatable targets, this assay endpoint is annotated to the ion channel intended target family, where the subfamily is ligand-gated ion channel. […]
# [4] = NVS_IC_rCaBTZCHL: NovaScreen (NVS) Ion Channel Assay for Calcium Channel, Type L, Benzothiazepine Site (CaBTZCHL) (AID 2283337)
# Method in brief: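 Test chemicals were added to rat cortical membranes and incubated 1.5 h with a tritiated or iodinated radioligand for the benzothiazepine site. Bound ligand was separated by filtration and counted. Actives from the 25 uM duplicate screen were retested in concentration series.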
# [5] = biological target: Small conductance calcium-activated potassium channel protein 1 (Rattus norvegicus) (UniProt P70606); experiment: NVS_IC_rKCaCh: NovaScreen (NVS) Ion Channel Assay for rat Potassium Channel, Ca2+ Act., VI (KCaCh) (AID 2283336)
# Small conductance calcium-activated potassium channel protein 1 (Rattus norvegicus), sequence (P70606 whole entry, looked up): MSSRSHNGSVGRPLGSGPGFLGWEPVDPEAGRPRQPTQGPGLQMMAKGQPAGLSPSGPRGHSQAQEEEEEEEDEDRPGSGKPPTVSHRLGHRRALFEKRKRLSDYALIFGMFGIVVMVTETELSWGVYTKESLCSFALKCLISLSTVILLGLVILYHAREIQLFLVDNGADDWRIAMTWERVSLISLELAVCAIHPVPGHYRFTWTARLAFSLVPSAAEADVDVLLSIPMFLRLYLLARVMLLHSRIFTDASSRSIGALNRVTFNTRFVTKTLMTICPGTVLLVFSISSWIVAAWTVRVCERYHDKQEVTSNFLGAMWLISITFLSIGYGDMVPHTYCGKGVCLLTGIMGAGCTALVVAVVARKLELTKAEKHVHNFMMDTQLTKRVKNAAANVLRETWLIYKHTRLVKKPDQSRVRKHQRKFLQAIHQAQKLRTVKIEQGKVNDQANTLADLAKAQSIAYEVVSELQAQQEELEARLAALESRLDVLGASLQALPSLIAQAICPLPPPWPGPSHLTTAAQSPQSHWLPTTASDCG
# Method in brief: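 Filter-based scintillation counting of radioligand bound to rat forebrain membrane preparations, measured 1 h after compound addition. Primary screen used 25 uM in duplicate, with concentration-response follow-up; signal decrease relative to DMSO marks activity.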
# [6] = biological target: rat Gamma-Aminobutyric Acid Type A Receptor BDZ, alpha 6 site (GABARa6), Gabra6 (gene 29708) (UniProt P30191); experiment: NVS_LGIC_rGABARa6: NovaScreen (NVS) Ligand-Gated Ion Channel Assay for rat Gamma-Aminobutyric Acid Type A Receptor BDZ, alpha 6 site (GABARa6) (AID 2283339)
# rat Gamma-Aminobutyric Acid Type A Receptor BDZ, alpha 6 site (GABARa6), Gabra6 (gene 29708), sequence (P30191 whole entry, looked up): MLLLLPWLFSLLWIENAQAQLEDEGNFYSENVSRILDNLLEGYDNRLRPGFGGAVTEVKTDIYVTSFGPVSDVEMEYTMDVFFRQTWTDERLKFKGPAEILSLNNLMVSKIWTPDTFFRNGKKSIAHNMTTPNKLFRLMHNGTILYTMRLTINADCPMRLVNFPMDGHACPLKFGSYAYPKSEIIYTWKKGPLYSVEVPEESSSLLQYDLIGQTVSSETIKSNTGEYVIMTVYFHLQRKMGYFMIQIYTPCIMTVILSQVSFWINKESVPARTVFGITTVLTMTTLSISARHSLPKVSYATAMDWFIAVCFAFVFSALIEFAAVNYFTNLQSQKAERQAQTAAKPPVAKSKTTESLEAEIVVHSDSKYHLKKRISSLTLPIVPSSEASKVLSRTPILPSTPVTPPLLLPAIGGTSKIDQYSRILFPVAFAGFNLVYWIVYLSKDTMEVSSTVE
# Method in brief: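 Actives from a 25 uM duplicate screen were retested in concentration series (max 50 uM). Specific radioligand displacement from rat cerebellar membranes was counted by filter-based scintillation at 1 h; DMSO served as baseline.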
structure (smiles),measurement,setting,value
CCc1cccc(C)c1N(C(=O)CCl)C(C)COC (stereo unspecified),AC50,[1],9.23 µM (active)
same,AC50,[2],8.9 µM (active)
same,outcome,[3],inactive
Cc1cc(C2CC2)nc(Nc2ccccc2)n1,AC50,[1],25 µM (active)
same,AC50,[2],7.55 µM (active)
CC1=NNC(=O)N(/N=C/c2cccnc2)C1,outcome,[1],inactive
same,outcome,[4],inactive
CN(C)C(=O)Nc1cccc(C(F)(F)F)c1,AC50,[1],17.9 µM (active)
same,AC50,[2],10.8 µM (active)
same,outcome,[5],inactive
same,outcome,[6],inactive
CCOP(=S)(OCC)SCCSCC,outcome,[1],inactive
same,AC50,[2],17.9 µM (active)
C[N+]1(C)CCCCC1,outcome,[2],inactive
CCC(=NOC/C=C/Cl)C1=C(O)CC(C2CCOCC2)CC1=O (stereo unspecified),outcome,[1],inactive
same,outcome,[2],inactive
